# PHOSPHO1 block = blocks human PHOSPHO1 phosphatase activity; Q8TCT1; recombinant PHOSPHO1, absorbance phosphatase assay; inhibition, % at 13.3 µM; hit rate 1.1% among 290,000; AID 1565; in the data active means inhibition above about 60%
# p97 inhibitor = blocks human p97 ATPase activity; recombinant p97 ATPase, Kinase-Glo ATP luminescence, 3 h; AID 1481; hit rate 0.42% among 220,000; inhibition, % at 8 µM; in the data active means inhibition above about 15%
# PfM18AAP inh-1 = PfM18AAP enzyme inhibition | hit rate 1.2% among 290,000 | inhibition, % at 7.35 µM | recombinant PfM18AAP, H-Glu-NHMec fluorogenic cleavage | AID 1822;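 active means inhibition above the campaign mean inhibition over all tested compounds plus 3 SD, cut at about 28% in these data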
# SUMO HTRF inh = inhibitors of human SUMOylation (UBC9) | inhibition, % at 35 µM | P63279 | hit rate 0.36% among 290,000 | HTRF SUMOylation assay, SAE1/SAE2 + UBC9, in vitro; in the data active means inhibition above about 50%, passing the limit was not always enough
# Target sequence (P63279 whole entry, looked up): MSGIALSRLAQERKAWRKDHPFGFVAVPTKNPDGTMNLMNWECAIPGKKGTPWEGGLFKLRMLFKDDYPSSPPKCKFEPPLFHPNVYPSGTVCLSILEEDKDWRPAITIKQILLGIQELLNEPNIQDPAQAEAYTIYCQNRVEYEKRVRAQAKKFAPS
# HDAC3 inh = human HDAC3 inhibition. recombinant HDAC3, fluorogenic peptide/trypsin coupled, fluorescence. inhibition, % at 8.3 µM. hit rate 0.15% among 320,000; in the data active means inhibition above about 26%, passing the limit was not always enough
# G6PDH counter = inhibits Leuconostoc G6PDH, flagging false hits in G6PDH-based assays | inhibition, % at 5 µM | hit rate 0.12% among 200,000 | AID 1020 | Purified L. mesenteroides G6PDH, diaphorase/resazurin coupled fluorescence, 45 min; in the data active means inhibition above about 50%
# p97 inh conf = confirmation of human p97 ATPase inhibitors. shares compounds with p97 inhibitor. recombinant p97 ATPase, Kinase-Glo ATP luminescence. inhibition, % at 8 µM. hit rate 44% among 760. AID 1517;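 active means percent inhibition of p97 ATPase above a set limit, the primary screen's mean plus 3 SD, cut at about 15% in these data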
# PfM18AAP inh-2 = confirmation of Plasmodium falciparum M18 aspartyl aminopeptidase inhibitors; shares compounds with PfM18AAP inh-1; recombinant PfM18AAP, H-Glu-NHMec fluorogenic cleavage; inhibition, % at 7.35 µM; hit rate 28% among 2,400; AID 2170;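 active means mean inhibition over replicate wells above the hit cutoff set for the earlier primary screen, cut at about 29% in these data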
# CTSL1 confirm = Cathepsin L (human) inhibition, confirmation. purified cathepsin L1, Z-Leu-Arg-MCA fluorescence. 2,400 tested, under 10 active. inhibition, % at 5.96 µM. AID 2178. shares compounds with PfM18AAP inh-1;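 active means average inhibition across replicates above the hit cutoff set in the earlier primary screen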
# Target sequence (P07711 whole entry, looked up): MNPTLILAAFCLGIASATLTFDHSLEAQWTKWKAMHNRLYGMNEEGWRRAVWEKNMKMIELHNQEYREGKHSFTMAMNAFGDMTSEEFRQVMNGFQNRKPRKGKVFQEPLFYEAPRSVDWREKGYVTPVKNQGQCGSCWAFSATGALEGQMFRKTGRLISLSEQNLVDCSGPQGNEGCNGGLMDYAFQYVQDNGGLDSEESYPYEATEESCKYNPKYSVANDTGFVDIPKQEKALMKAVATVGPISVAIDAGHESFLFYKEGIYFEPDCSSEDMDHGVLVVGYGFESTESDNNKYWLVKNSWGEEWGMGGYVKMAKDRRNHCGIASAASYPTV
# Numbers stand for hits; n = inactive; x = not tested or not shown. Compounds with a hit are over-represented: about 2.5% of the library has one in this group of screens.
SMILES,PHOSPHO1 block,p97 inhibitor,PfM18AAP inh-1,SUMO HTRF inh,HDAC3 inh,G6PDH counter,p97 inh conf,others
Cc1cccc(NS(=O)(=O)c2cc3c(cc2C)NC(=O)CO3)c1,n,x,n,n,n,x,x,
c1ccc(-c2nn3c(C4COc5ccccc5O4)nnc3s2)cc1 (centres undefined),x,n,n,x,x,x,x,
NC(=O)CC1Nc2cccc3cccc(c23)NC1=O (centres undefined),n,35,52,n,n,n,n,PfM18AAP inh-2=n;CTSL1 confirm=n
Cc1ccsc1C(=O)Nc1ccc(S(=O)(=O)N2CCOCC2)cc1,x,x,x,x,n,x,x,
COC(=O)c1cccc(N(CC(=O)NC2CCCC2)C(=O)CNC(=O)c2cccs2)c1,n,x,n,n,n,x,x,
O=c1cc2c(=O)oc3cc(O)c(O)oc3c2c(O)c1O,n,26,59,n,x,x,23,PfM18AAP inh-2=31;CTSL1 confirm=n
O=S(=O)(Nc1c(S(=O)(=O)c2ccccc2)c2nc3ccccc3nc2n1C1CCCCC1)c1ccccc1,n,20,n,99,n,n,n,
CCC(NC(=O)Nc1ccc(O)cc1)(C(F)(F)F)C(F)(F)F,n,37,39,n,n,n,n,PfM18AAP inh-2=n;CTSL1 confirm=n
Cc1cc(C)n(Cc2cccc(C(=O)N/N=C/c3cccnc3)c2)n1,x,x,n,n,x,x,x,
Cc1cc(C)cc(NS(=O)(=O)c2c(C(=O)N3CCOCC3)c(C)n(C)c2C)c1,n,x,n,n,n,x,x,
CCC(=O)Nc1cccc2cccnc12,n,n,n,n,n,n,x,
Cc1cc(Nc2nc3ccccc3nc2Cl)n(-c2ccccc2C)n1,n,15,n,n,n,n,n,
CN1CCN(c2ccc(C(F)(F)F)cc2NC(=O)Nc2ccccc2)CC1,n,x,n,n,n,x,x,
COc1ccc(CNc2nc(SC)n[nH]2)cc1OC,n,n,n,n,n,n,x,
COc1ccc(/C=N/NC(=O)Cn2ccnc2C)cc1OC,n,18,n,n,n,x,n,
COc1ccc(N(C)S(=O)(=O)c2cccc(C(=O)OCC(=O)c3c(N)n(C)c(=O)n(C)c3=O)c2)cc1,x,x,x,x,n,x,x,
CC(OC(=O)c1cccc(-n2cnnn2)c1)c1nc2ccccc2c(=O)[nH]1 (centres undefined),x,x,x,x,n,x,x,
COc1ccccc1C(=O)NCC(=O)N/N=C/c1cn[nH]c1-c1ccccc1,n,n,n,n,n,n,x,
O=C(O)c1ccc(NS(=O)(=O)c2ccc3c(c2)C2C=CCC2C(c2ccccc2F)N3)cc1 (centres undefined),n,32,n,x,x,n,37,
CN1CN(C)c2cccc3cccc1c23,n,29,n,n,n,n,n,
Cc1cccc(CCNC(=O)CNS(=O)(=O)c2ccc3nc(C)sc3c2)c1,n,x,n,n,n,x,x,
COc1ccc(N)c2c1C(=O)c1ccccc1C2=O,n,n,n,n,n,n,x,
Cc1ccc(Nc2nc(=O)c3cccnc3s2)cc1,n,n,n,n,n,n,x,
O=C(O)c1cccc(CN2C(=O)SC(Nc3cccc4ccccc34)C2=O)c1 (centres undefined),n,17,34,n,n,n,n,PfM18AAP inh-2=n;CTSL1 confirm=n
Cn1c(COc2ccc(F)cc2)nnc1SCC(=O)NC1CC1,n,x,n,n,n,x,x,
SMILES,PHOSPHO1 block,p97 inhibitor,PfM18AAP inh-1,SUMO HTRF inh,HDAC3 inh,G6PDH counter,p97 inh conf,others
Cc1cccc(N=C2NC(=O)/C(=C/C=C/c3ccco3)S2)c1C,n,21,n,58,n,n,n,
O=c1[nH]c(=O)n(C2CCCO2)cc1F (centres undefined),n,20,n,n,n,n,n,
CCOC(=O)c1ccc(NC(=O)Nc2ccn(C)n2)cc1,n,n,n,n,n,n,x,
COc1cc2c(cc1OC)CN(C(=O)CSc1nc3[nH]ncc3c(=O)n1-c1ccccc1)CC2,n,20,31,n,n,n,n,
CCOC(=O)C(NC(=O)CC)(Nc1nc2c(s1)CCCC2)C(F)(F)F (centres undefined),n,n,n,n,n,n,x,
C=CCn1c(NS(=O)(=O)c2ccccc2)c(S(=O)(=O)c2ccc(C)cc2)c2nc3ccccc3nc21,n,31,n,x,n,n,29,
CC(Sc1ccsc1[N+](=O)[O-])C(=O)NCc1ccccc1 (centres undefined),n,16,n,n,n,n,n,
CCOc1ccc(NC(=O)NC2(C(=O)NCc3ccco3)CCCCC2)cc1,n,x,n,n,n,x,x,
COc1ccc(C(=O)NC2CC2)cc1OC1CCN(Cc2cc(C)c(C)cc2C)CC1,n,x,n,n,n,x,x,
COc1ccc2nc(NC(=O)CSc3nccc(C)n3)sc2c1,n,n,n,n,n,n,x,
Cc1ccc2c(C(=O)CCl)c(C)[nH]c2c1,n,36,n,n,n,x,40,
COc1ccccc1CNC(=O)[C@@H](NC(=O)C1CCN(C(=O)[C@@H]2CCCN2C(=O)OC(C)(C)C)CC1)C(C)C,n,x,n,n,n,x,x,
Oc1ccc(Cl)cc1/C=C/c1ccc2cccc(O)c2n1,n,31,n,n,x,n,22,
CC1CCC2(CC1)NC(=O)N(CC(=O)Nc1cccc(S(=O)(=O)N3CCCC3)c1)C2=O (centres undefined),x,x,x,x,n,x,x,
CCCCn1[nH]c(-c2ccccc2)cc1=O,n,21,30,80,n,n,n,
Cc1[nH]c2ccccc2c1/C=N/NC(=O)c1cc(-c2cccs2)[nH]n1,n,16,n,n,n,n,32,
O=[N+]([O-])c1cc(S(=O)(=O)C(F)(F)F)ccc1Sc1nc2ccccc2[nH]1,n,20,n,n,n,n,29,
Cc1nccn1CC(=O)N/N=C/c1cccc(O)c1,n,n,n,n,n,n,x,
CSc1nc2c(c(=O)[nH]1)C(c1cccc(Cl)c1)CC(=O)N2 (centres undefined),n,n,n,n,n,n,x,
COc1cc(C(=O)OCC(=O)NC2CCCCC2)cc2c1OCCO2,x,x,x,x,n,x,x,
O=S1(=O)Nc2c(ccc3cccnc23)-c2ccccc21,n,23,n,n,n,n,32,
c1ccc(Cc2nnc3sc(-c4cccs4)nn23)cc1,n,n,n,n,n,n,x,
O=C(COc1ccc(Cl)cc1Br)OCC(=O)c1ccc[nH]1,x,x,x,x,n,x,x,
C=CC[C@@H](CC(=O)OC(C)(C)C)C(=O)OC[C@H]1CCCN1C(=O)[C@@H](CC=C)CC(=O)N(CCO)Cc1ccccc1,x,x,x,x,n,x,x,
Cc1cc(C)c(S(C)(=O)=O)c(NN)n1,n,n,n,n,n,n,x,
Cc1ccc(S(=O)c2ccc(NC(=O)C3CC3)cc2C#N)cc1 (centres undefined),n,17,n,n,n,n,n,
O=C(C[C@H]1C/C=C\C[C@H](NC(=O)OCC2c3ccccc3-c3ccccc32)C(=O)OC[C@@H]2CCCN2C1=O)NCCO,x,x,x,x,n,x,x,
Cc1cccc(Nc2cc(C)c3c(O)cccc3n2)c1C,n,23,n,n,n,n,16,
O=C(CCCCCn1c(=S)[nH]c2cc3c(cc2c1=O)OCO3)N1CCN(c2ccccc2)CC1,n,x,n,n,n,x,x,
CC(=O)c1ccc(N2CCN(C(=O)CCC(=O)Nc3ccc4nc(N5CCN(C)CC5)cc(C)c4c3)CC2)cc1,n,x,n,n,n,x,x,

# Source: PubChem BioAssay (several laboratories)
